The entries come from a sample that favours hits as a whole.
CBX7 inh: CBX7 chromodomain binding inhibitors, primary screen, biochemical, AlphaScreen. Chromobox protein homolog 7 (Homo sapiens), O95931. AlphaScreen His6-CBX7 / biotin-H3K27me3 peptide binding; stronger effect = lower value. normalised signal (fraction of DMSO) (test concentration not listed). 66,000 compounds, 1.1% hits. AID 1224903, 2016; in the data active means normalised signal below about 0.5
Target sequence (O95931 whole entry, looked up): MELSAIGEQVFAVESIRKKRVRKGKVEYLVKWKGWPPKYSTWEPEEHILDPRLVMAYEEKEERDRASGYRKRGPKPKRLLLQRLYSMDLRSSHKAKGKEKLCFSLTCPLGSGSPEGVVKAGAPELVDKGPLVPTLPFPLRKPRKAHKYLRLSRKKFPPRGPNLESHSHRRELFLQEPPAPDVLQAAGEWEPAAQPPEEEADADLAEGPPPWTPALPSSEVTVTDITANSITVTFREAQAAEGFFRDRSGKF
A number is an active result; – = inactive; ! = a repeat was not active.

SMILES | CBX7 inh
CCCCN(CCCC)S(=O)(=O)c1ccc(C(=O)Nc2nnc(-c3ccccc3Cl)o2)cc1 | –
COc1ccc(-c2csc(Nc3cccc(C(=O)O)c3)n2)cc1 | –
COc1ccccc1Nc1cc(C)nc2c(OC)cccc12 | –
Oc1ccc(Nc2nc(-c3ccc(Cl)cc3)cs2)cc1 | 0.44
Cc1ccc(S(=O)(=O)c2nc(C)oc2NCc2ccccc2)cc1 | –
COc1cccc(NC(=O)CSc2nnc(Cc3cccn3C)n2-c2ccc(C)cc2)c1 | –
COc1ccc(NC(=O)CSc2nccn2-c2ccc(OC)cc2)cc1 | –
CCOC(=O)C1CCCN(C(=O)CCC(=O)Nc2ccc3nc(N4CCC(C)CC4)cc(C)c3c2)C1 (stereo unspecified) | –
COc1ccc(N2C(=O)c3ccc(C(=O)Nc4ccccc4C(=O)O)cc3C2=O)cc1 | –
COC(=O)c1ccc(NC(=O)Cn2nc(-c3ccc(C)cc3)c3ccccc3c2=O)cc1 | –
O=C(Cc1ccc(NC2=NC3CS(=O)(=O)CC3S2)cc1)Nc1ccc(F)cc1 (stereo unspecified) | –
CCCNC(=O)Cn1cnc2sc(C(=O)Nc3ccc(C)c(F)c3)c(C)c2c1=O | –
CCC(C)NC(=O)CN1CCN(Cc2cccc(C)c2)C1=O (stereo unspecified) | –
COc1ccc(C(=O)Nc2ccc(S(=O)(=O)Nc3nccnc3OC)cc2)cc1OC | –
O=C(Nc1ccc(S(=O)(=O)N2CCCCCC2)cc1)c1ccc(F)cc1 | –
Cc1c(C(=O)NCc2ccccn2)oc2ccc(S(=O)(=O)N3CCC4(CC3)OCCO4)cc12 | 0.43
COc1ccc(C2NCCc3c2[nH]c2ccccc32)cc1CSc1nc2ccccc2[nH]1 (stereo unspecified) | –
Cc1ccc(NC2c3ccccc3C(=O)N2Cc2ccccc2Cl)cc1 (stereo unspecified) | –
CCCCNC(=O)CC(C(=O)N1CCc2ccccc21)n1ccnc1 (stereo unspecified) | –
CCCOc1ccc(-c2nc(Oc3ccc(C(=O)OC)cc3)c3ccccc3n2)cc1 | –
Cc1ccc(NC2c3ncccc3C(=O)N2Cc2ccc(F)cc2)cc1 (stereo unspecified) | 0.44
Cc1nc(SCC(=O)c2ccc3c(c2)OCCO3)c2cc(-c3ccccc3)sc2n1 | –
CCOc1ccccc1-n1c(C)nc2cc(C(=O)O)ccc21 | –
Fc1ccc(C2=CC(Cl)=C(c3cccs3)Oc3ccccc32)cc1 | –
CCOc1ccc(Nc2nc(-c3sc(NC(=O)CC)nc3C)cs2)cc1 | 0.43
SMILES | CBX7 inh
COC(=O)c1nnn(-c2nonc2N)c1CSc1nc2ccccc2o1 | –
Cc1cc(Cl)ccc1OCCCC(=O)N1c2ccc(F)cc2CCC1C (stereo unspecified) | –
COc1ccc(Cl)cc1NC1c2ccccc2C(=O)N1Cc1ccccc1 (stereo unspecified) | –
CCOCCCNC(=O)C1CCCN(Cc2nc(-c3ccc(CC)cc3)oc2C)C1 (stereo unspecified) | –
O=S(=O)(c1ccc(Cl)cc1)c1nc(-c2ccccc2F)oc1N1CCCCC1 | –
COc1cccc(Nc2nc(-c3ccc(C)cc3)cs2)c1 | –
COc1cccc(Nc2nc(-c3ccc(F)cc3)cs2)c1 | 0.47
COc1ccc(-n2ccnc2SCC(=O)Nc2ccccc2OC)cc1 | –
CCOC(=O)c1cccc(NC(=O)c2ccc(CNc3c(N4CCC(C)CC4)c(=O)c3=O)cc2)c1 | –
COc1ccc(CN2C(=O)c3cccnc3C2Nc2cc(Cl)c(OC)cc2OC)cc1 (stereo unspecified) | 0.073
COc1cccc(-n2ccnc2SCC(=O)Nc2cccc(C(F)(F)F)c2)c1 | –
CCc1ccc(NC(=O)CSc2nccn2-c2cccc(C)c2)cc1 | –
CCCCN(CCCC)S(=O)(=O)c1ccc(C(=O)Nc2nnc(C3CC3)o2)cc1 | 0.045
Cc1cc(C)c(NC(=O)Nc2cccc(Cl)c2)c(Cl)n1 | –
CCc1ccccc1NC(=O)c1cccc2c1C(=O)N(c1ccc(OC)cc1)C2 | 0.143
Cc1ccccc1-c1noc(-c2cc(-c3ccncc3)nc3ccccc23)n1 | –
c1ccc(CN2CCC(NCCc3ccc4c(c3)OCO4)CC2)cc1 | 0.483
COc1cccc(-c2nn(C)c3sc(C(=O)Nc4ccc(F)cc4)cc23)c1 | –
Cc1nc2ncccn2c1-c1csc(Nc2ccccc2)n1 | –
CCc1ccc2oc(-c3cccc(NC(=O)c4ccc(F)cc4)c3)nc2c1 | –
COc1ccc(C(=O)Nc2nc(N3C(=O)c4ccccc4C3=O)n(-c3ccccc3)n2)cc1 | 0.2
O=C(Nc1ccccc1)N1CCC(c2ccccc2)C1 (stereo unspecified) | –
COc1ccccc1CNC(=O)CN1C(=O)CSc2ccc(S(=O)(=O)N3CCOCC3)cc21 | –
COc1ccc(Cn2c(=O)c3cccnc3n(Cc3cccc(OC)c3)c2=O)cc1 | –
CCCC1=Nc2cc(C(=O)NCCc3ccc(OC)c(OC)c3)ccc2Sc2ccc(C)cc21 | –
SMILES | CBX7 inh
Cc1cccc(C(=O)NCCc2cc3ccc(C)c(C)c3[nH]c2=O)c1 | –
CCOC(=O)N1CCN(c2c(NC(C)(C)CC)c(=O)c2=O)CC1 | –
COc1cccc(NS(=O)(=O)c2ccc3[nH]cc(C(=O)NCCc4ccc(C)cc4)c(=O)c3c2)c1 | –
COc1ccc(CNC(=O)COc2cc(=O)n(C)c3ccccc23)cc1 | –
Cc1cccc(NC(=O)CSc2nccn2-c2ccc(Cl)cc2)c1 | 0.449
CCOc1ccc(-n2ccnc2SCC(=O)Nc2cc(Cl)ccc2OC)cc1 | –
Oc1ccc(-c2nc(-c3ccccc3)c(-c3ccc(Oc4ccccc4)cc3)[nH]2)cc1O | 0.45
CCN(Cc1ccccc1)S(=O)(=O)c1ccc(C(=O)Nc2nnc(COC)o2)cc1 | –
COc1ccc(Nc2cc(C(=O)NCCN(Cc3ccccc3)C(C)C)c3ccccc3n2)c(OC)c1 | –
CC1CC(C)CN(S(=O)(=O)c2ccc(C(=O)Nc3ccccc3-c3nc4ccccc4s3)cc2)C1 (stereo unspecified) | –
CN1CCN(CCCNC(=O)CC(C(=O)N2CCc3ccccc32)n2ccnc2)CC1 (stereo unspecified) | –
O=C(NCCCn1ccnc1)c1ccc(C#Cc2ccccc2)cc1 | 0.105
COc1ccccc1-c1cc2nc(C)c(CCC(=O)Nc3cc(Cl)ccc3C)c(C)n2n1 | –
c1ccc2c(-c3nc(-c4ccncc4)no3)cc(-c3ccncc3)nc2c1 | –
CCOC(=O)c1cnc2c(C)cccc2c1Nc1ccc(C(=O)O)cc1 | –
Cc1ccn2c(NC3CCCC3)c(-c3ccncc3)nc2c1 | –
NC(=O)CSc1ncc(-c2ccc(Cl)cc2)[nH]1 | –
COc1ccc(-n2ccnc2SCC(=O)Nc2cccc(C)c2)cc1 | –
O=C(CCCN1C(=O)c2cccnc2C1=O)Nc1ccc(Cl)c(C(F)(F)F)c1 | –
O=C(Cc1ccccc1)Nc1c2c(nn1-c1cccc(Cl)c1)CS(=O)(=O)C2 | –
Cc1ccc(NC(=O)CSc2nccn2-c2ccc(Cl)cc2)cc1 | –
O=C(NCCC1=CCCCC1)c1ccc2c(c1)N(Cc1ccccc1)C(=O)c1ccccc1S2=O (stereo unspecified) | –
Cc1ccc2[nH]c3c(c2c1)CCCC3Nc1ccccc1 (stereo unspecified) | –
Cc1ccccc1Nc1c(-c2ccc(Cl)cc2)nc2ncccn12 | –
Cc1cccc(-c2noc(-c3cc(-c4ccccc4)nc4ccccc34)n2)c1 | –
COc1ccc(OC)c(NC(=O)CSc2nccn2-c2ccc(F)cc2)c1 | 0.48

Compound activity from PubChem.
